For 14 compounds, Potency results are on record in PubChem BioAssay (NCATS).

Inconclusive results are not listed. Calls of active or inactive are those of the source. Calls follow the shape of the dose curve; as a rule, active = well fitted inhibition curve with a large enough effect; inconclusive = small, poorly fitted or top-dose-only effect; inactive = flat fitted curve, though single readings scatter.

Holding throughout (assay): qHTS profiling for inhibitors of Plasmodium falciparum proliferation (AID 504749); also: nearly all actives have a fitted effect of over 60% in size
Common to all, as to conditions: P. falciparum in erythrocytes, SYBR Green DNA, 72 h; series mostly up to 28.7 µM
(In qHTS, concentration-response curves come from the screen itself.)

One assay relates to CP265. The essentials:
(§1)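 Fluorescence of SYBR Green-bound parasite DNA, read at 485/535 nm, served as the growth measure. Infected erythrocytes were cultured with compound 72 h; artemisinin (0.29 uM) and DMSO wells defined the normalization range.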

The subject of the next assay is CP266. The essentials:
as §1

A further assay deals with CP268. The essentials:
as §1

In a further assay the test system is CP269. The essentials:
as §1

Another assay concerns CP286. The essentials: as §1
Another assay concerns CP291. The essentials:
as §1

The next assay concerns CP297. The essentials: as §1
For a further assay, the system named is CP305. The essentials: as §1
The next assay deals with CP315. The essentials: as §1
The test system of another assay is CP325. A digest of the protocol: as §1
A further assay concerns CP329. A digest of the protocol:
as §1

The next assay concerns CP335. A digest of the protocol:
as §1

Another assay deals with DFO2036. A digest of the protocol:
as §1

The next assay deals with DIV14. A digest of the protocol:
as §1

For a further assay, the system named is DIV17. The essentials:
as §1

The test system of another assay is DIV30. The essentials:
as §1

Another assay concerns Dd2. A digest of the protocol:
as §1

The next assay has as its system ECU. A digest of the protocol: as §1
A further assay deals with FAB9. A digest of the protocol:
as §1

The subject of the next assay is GB4. The essentials:
as §1
Potency is read from the fitted curve at half-maximal effect.

Consider `CC(=O)OC[C@H]1O[C@@H](n2ncc(=O)[nH]c2=O)[C@H](OC(C)=O)[C@@H]1OC(C)=O`, for which the Potency entry in the assay on CP265, in the assay with CP266, with CP268, in the assay on CP269, in the assay on CP286 and in the assay on CP291 was “inactive” each time. Further, the Potency entry in the assay on CP297, with CP305, in the assay with CP315, in the assay on CP325, in the assay on CP329 and in the assay with CP335 was “inactive” in each case. The Potency entry in the assay on DFO2036, in the assay with DIV14, in the assay on DIV17, with DIV30, with Dd2 and with ECU was “inactive” throughout. For the same compound, the Potency result in the assay on FAB9 and with GB4 was “inactive” throughout.
With `N#CCC(=O)NN`, the Potency result in the assay with CP265, in the assay on CP266, in the assay with CP268, in the assay with CP269, in the assay with CP286 and with CP291 was “inactive” each time. Moreover, the Potency entry in the assay with CP297, with CP305, in the assay on CP315, with CP325, in the assay with CP329 and in the assay with CP335 was “inactive” throughout. The Potency entry in the assay with DFO2036, in the assay with DIV14, in the assay on DIV17, in the assay on DIV30, with Dd2 and in the assay on ECU was “inactive” throughout. Moreover, the Potency result in the assay on FAB9 and with GB4 was “inactive” in each case.
For the compound `CCCCc1cc2ccccc2c(OCCN(C)C)n1`, the Potency result in the assay with CP265, in the assay on CP266, with CP268, with CP269, in the assay on CP286 and with CP291 was “inactive” each time. Besides, the Potency entry in the assay on CP297, in the assay on CP305, in the assay with CP315, with CP325, in the assay on CP329 and with CP335 was “inactive” in each case. In addition, the Potency entry with DFO2036, with DIV14, with DIV17, in the assay with DIV30, with ECU and in the assay on FAB9 was “inactive” each time.
`COc1cc(C(=O)NCc2ccc(OCCN(C)C)cc2)cc(OC)c1OC`: the Potency entry in the assay on CP265, in the assay on CP266, in the assay with CP268, with CP269, with CP286 and with CP291 was “inactive” in each case. Further, the Potency entry with CP297, with CP305, in the assay on CP315, in the assay on CP325, in the assay on CP329 and in the assay with CP335 was “inactive” in each case. The Potency result in the assay on DFO2036, with DIV14, with DIV17, with DIV30, in the assay on Dd2 and in the assay on ECU was “inactive” each time. In addition, the Potency result in the assay with FAB9 and in the assay with GB4 was “inactive” each time.
In the case of `CC(C)CCCC(C)N` (stereo unspecified), the Potency result in the assay on CP265, in the assay on CP266, in the assay on CP268, in the assay with CP269, in the assay on CP286 and in the assay with CP291 was “inactive” in each case. For the same compound, the Potency result with CP297, with CP305, in the assay on CP315, in the assay with CP325, with CP329 and in the assay on CP335 was “inactive” in each case. Moreover, the Potency entry in the assay on DFO2036, with DIV14, in the assay on DIV17, in the assay with DIV30, with Dd2 and with ECU was “inactive” in each case. Besides, the Potency result in the assay on FAB9 and in the assay with GB4 was “inactive” each time.
Take `CCOC(=O)C(C#N)=C(c1ccccc1)c1ccccc1`: the Potency entry in the assay on CP265, with CP266, in the assay with CP268, in the assay on CP269, in the assay on CP286 and in the assay with CP291 was “inactive” in each case. Further, the Potency result with CP297, in the assay with CP305, in the assay with CP315, in the assay on CP325, in the assay on CP329 and with CP335 was “inactive” throughout. Moreover, the Potency result in the assay with DFO2036, in the assay with DIV14, in the assay with DIV17, in the assay with DIV30, with Dd2 and with ECU was “inactive” throughout. The Potency entry in the assay on FAB9 and with GB4 was “inactive” each time.
Take `COP(=O)(OC)OC(c1ccc(Cl)cc1)P(=O)(OC)OC` (stereo unspecified): the Potency result in the assay on CP265, in the assay with CP266, in the assay with CP268, in the assay on CP269, in the assay on CP286 and in the assay on CP291 was “inactive” in each case. Further, the Potency entry with CP297, in the assay on CP305, in the assay with CP315, in the assay with CP325, in the assay on CP329 and in the assay with CP335 was “inactive” throughout. Further, the Potency result in the assay with DFO2036, with DIV14, in the assay on DIV17, with DIV30, with Dd2 and in the assay on ECU was “inactive” throughout. Further, the Potency result in the assay with FAB9 and in the assay on GB4 was “inactive” in each case.
On to `COc1cc(C(=O)N2CCCCCCC2)cc(OC)c1OC`, for which the Potency entry in the assay on CP265, in the assay with CP266, in the assay on CP268, in the assay with CP269, in the assay with CP286 and with CP291 was “inactive” throughout. Further, the Potency entry in the assay with CP297, in the assay on CP305, in the assay on CP315, in the assay on CP325, in the assay on CP329 and in the assay on CP335 was “inactive” in each case. The Potency entry in the assay with DFO2036, in the assay on DIV14, in the assay on DIV17, with DIV30, with Dd2 and in the assay on ECU was “inactive” in each case. The Potency entry in the assay with FAB9 and in the assay with GB4 was “inactive” in each case.
For the compound `OC1C(O)C(O)C(O)C(O)C1O` (stereo unspecified), the Potency result with CP265, in the assay on CP266, in the assay with CP268, with CP269, in the assay on CP286 and in the assay on CP291 was “inactive” throughout. Also, the Potency result in the assay with CP297, in the assay on CP305, in the assay with CP315, in the assay on CP325, with CP329 and with CP335 was “inactive” each time. Further, the Potency result with DFO2036, in the assay with DIV14, in the assay with DIV17, in the assay on DIV30, with Dd2 and with ECU was “inactive” throughout. Also, the Potency result in the assay with FAB9 and in the assay on GB4 was “inactive” in each case.
As for `Nc1ccc(S(=O)(=O)NCc2ccccc2)cc1`, the Potency result in the assay on CP265, with CP266, with CP268, in the assay with CP269, in the assay on CP286 and in the assay on CP291 was “inactive” in each case. Also, the Potency entry with CP297, with CP305, with CP315, in the assay on CP325, in the assay with CP329 and with CP335 was “inactive” in each case. For the same compound, the Potency entry in the assay on DFO2036, in the assay with DIV14, in the assay on DIV17, with DIV30, in the assay with Dd2 and in the assay on ECU was “inactive” in each case. Besides, the Potency entry in the assay on FAB9 and with GB4 was “inactive” in each case.
Regarding `CCCCCCCCCCCCSCCOCCO`, the Potency result in the assay on CP265, in the assay on CP266, in the assay on CP268, in the assay with CP269, in the assay with CP286 and in the assay on CP291 was “inactive” in each case. For the same compound, the Potency entry with CP297, with CP305, with CP315, with CP325, with CP329 and with CP335 was “inactive” in each case. Further, the Potency entry with DFO2036, in the assay on DIV14, with DIV17, in the assay on DIV30, in the assay with Dd2 and in the assay with ECU was “inactive” throughout. Further, the Potency entry in the assay with FAB9 and in the assay on GB4 was “inactive” in each case.
`O=C(c1ccc(F)cc1)C1CCN(CCn2c(=S)[nH]c3ccccc3c2=O)CC1`: the Potency was 7.94 µM (active) in the assay on CP265; 7.57 µM (active) in the assay on CP266; 6.01 µM (active) in the assay on CP268; 6.75 µM (active) with CP269; 3.98 µM (active) in the assay on CP286; 6.75 µM (active) in the assay on CP291. Moreover, the Potency was 6.75 µM (active) with CP297; 6.75 µM (active) in the assay with CP305; 15.1 µM (active) with CP315; 7.57 µM (active) with CP325; 6.75 µM (active) with CP329; 5.62 µM (active) in the assay with DFO2036. Also, the Potency was 13.5 µM (active) in the assay with DIV17; 12 µM (active) with DIV30; 11.2 µM (active) in the assay with Dd2; 4.47 µM (active) in the assay on ECU; 12 µM (active) in the assay on GB4.
For the compound `CC(=O)Nc1ncc([N+](=O)[O-])s1`, the Potency entry in the assay with CP265, with CP266, with CP268, in the assay with CP269, in the assay with CP286 and in the assay on CP291 was “inactive” in each case. Also, the Potency result with CP297, in the assay with CP305, with CP315, with CP325, in the assay with CP329 and in the assay with CP335 was “inactive” each time. For the same compound, the Potency result with DFO2036, in the assay with DIV14, with DIV30, with Dd2, in the assay on ECU and with FAB9 was “inactive” in each case. Besides, the Potency result in the assay on GB4 is “inactive”.
Consider `C#C[C@]1(OC(C)=O)CC[C@H]2[C@@H]3CCC4=C/C(=N/O)CC[C@@H]4[C@H]3CC[C@@]21CC`, for which the Potency entry with CP265, with CP266, in the assay with CP268, in the assay with CP269, in the assay with CP286 and with CP291 was “inactive” throughout. For the same compound, the Potency result in the assay with CP297, in the assay with CP305, in the assay with CP315, in the assay with CP325, with CP329 and with DFO2036 was “inactive” in each case. For the same compound, the Potency entry in the assay on DIV30, in the assay on Dd2, in the assay on ECU, in the assay on FAB9 and with GB4 was “inactive” throughout.
